From PubChem BioAssay AID1159580 (chemical genetic matrix, 2015)
Where “and” joins values, the source holds several entries; their conditions need not be identical. Equal entries are not always repeated. Out of some 5,500 compounds screened, about 2,000 (36%) were called active. Roughly 18% stayed inconclusive and do not appear here. Cut-off read from the data, not from the text of the source: active = normalized growth mostly below about 0.91 (no sharp cut-off); inconclusive = no clear call, values can overlap the other calls; inactive = mostly above about 0.92. The list shows a part of the results.

Test: chemical genetic growth profiling, strain panel (AID 1159580);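 note: tested at 20 µM; growth read once vehicle control cultures reached saturation at 30 °C; 1 = growth at the plate median or of vehicle wells; lower values mean less growth of the strain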
Settings: S. cerevisiae deletion strains, growth OD

Measured: normalized growth

O=C1N=C(O)CN1/N=C\c1ccc(-c2ccc([N+](=O)[O-])cc2)o1
inactive: locus YAL013W, strain DEP1, active compounds read low 1.01 and 0.985 | locus YAL021C, strain ccr4, active compounds read low 0.948 | locus YAL026C, strain drs2, active compounds read low 0.981 | locus YAL030W, strain snc1, active compounds read low 0.986 | locus YAL040C, strain CLN3, active compounds read low 1.03 | locus YBL061C, strain skt5, active compounds read low 1 | locus YBR009C, strain hhf1, active compounds read low 1 | locus YBR021W, strain FUR4, active compounds read low 1.03 | locus YBR023C, strain chs3, active compounds read low 0.998 | locus YBR171W, strain sec66, active compounds read low 0.98 | locus YBR229C, strain ROT2, active compounds read low 1.01 | locus YBR231C, strain swc5, active compounds read low 0.971 | locus YBR279W, strain paf1, active compounds read low 0.974 | locus YCL011C, strain gbp2, active compounds read low 0.989 | locus YCL016C, strain dcc1, active compounds read low 0.985 | locus YCL029C, strain bik1, active compounds read low 1.04 | locus YCL061C, strain MRC1 (second series), active compounds read low 1.01 | locus YCL061C, strain MRC1, active compounds read low 0.987 | locus YCL069W, strain vba3, active compounds read low 0.974 | locus YCR088W, strain abp1, active compounds read low 0.973 | locus YDL005C, strain med2, active compounds read low 0.973 | locus YDL035C, strain GPR1, active compounds read low 1.03 | locus YDL040C, strain nat1, active compounds read low 0.978 | locus YDL074C, strain BRE1, active compounds read low 1.04 | locus YDL101C, strain DUN1, active compounds read low 1.01 | locus YDL134C, strain PPH21, active compounds read low 1.02 | locus YDL185W, strain tfp1, active compounds read low 1.04 | locus YDL192W, strain arf1, active compounds read low 1.03 | locus YDR001C, strain nth1, active compounds read low 0.977 | locus YDR069C, strain doa4, active compounds read low 0.987 | locus YDR101C, strain arx1, active compounds read low 1.02 | locus YDR137W, strain rgp1, active compounds read low 0.918 | locus YDR150W, strain NUM1, active compounds read low 1.03 and 1 | locus YDR159W, strain sac3, active compounds read low 0.966 | locus YDR162C, strain NBP2, active compounds read low 1.02 | locus YDR195W, strain ref2 0.988 | locus YDR297W, strain sur2, active compounds read low 0.984 | locus YDR318W, strain mcm21, active compounds read low 1.02 | locus YDR334W, strain swr1, active compounds read low 0.949 | locus YDR335W, strain msn5, active compounds read low 0.985 | locus YDR363W, strain ESC2, active compounds read low 0.996 | locus YDR388W, active compounds read low 1.03 | locus YDR392W, strain spt3, active compounds read low 0.942 | locus YDR502C, strain sam2, active compounds read low 1.01 | locus YEL003W, strain gim4, active compounds read low 0.986 | locus YEL037C, strain rad23, active compounds read low 0.974 | locus YEL061C, strain CIN8 (second series), active compounds read low 0.97 | locus YEL061C, strain CIN8, active compounds read low 1.02 | locus YER002W, strain NOP16, active compounds read low 1 | locus YER015W, strain faa2, active compounds read low 0.968 | locus YER016W, strain bim1, active compounds read low 0.99 | locus YER110C, active compounds read low 1.03 | locus YER111C, strain swi4, active compounds read low 0.968 | locus YER155C, strain BEM2 (second series), active compounds read low 0.955 | locus YER155C, strain BEM2, active compounds read low 1.01 | locus YER167W, strain BCK2, active compounds read low 1.03 | locus YFR010W, strain ubp6, active compounds read low 0.984 | locus YGL078C, strain dbp3, active compounds read low 1.04 | locus YGL086W, strain mad1, active compounds read low 1.02 | locus YGL167C, strain pmr1, active compounds read low 0.994 | locus YGL173C, strain kem1, active compounds read low 0.99 | locus YGL227W, strain vid30, active compounds read low 0.986 | locus YGL240W, strain doc1, active compounds read low 0.977 | locus YGL248W, strain PDE1, active compounds read low 1.02 | locus YGL253W, strain hxk2, active compounds read low 0.987 | locus YGR078C, strain PAC10, active compounds read low 1.02 and 1.01 | locus YGR135W, strain pre9, active compounds read low 1.02 | locus YGR229C, strain SMI1, active compounds read low 0.997 | locus YGR252W, strain gcn5, active compounds read low 0.983 | locus YHR013C, strain ard1, active compounds read low 0.992 | locus YHR027C, strain rpn1, active compounds read low 0.992 | locus YHR030C, strain SLT2, active compounds read low 1.02 and 1.01 | locus YHR079C, strain IRE1 (second series), active compounds read low 1.02 | locus YHR079C, strain IRE1, active compounds read low 1.02 | locus YHR094C, strain hxt1, active compounds read low 1.03 | locus YHR129C, strain ARP1, active compounds read low 1.02 | locus YHR142W, strain chs7, active compounds read low 0.986 | locus YHR200W, strain rpn10, active compounds read low 1.02 | locus YIL066C, strain RNR3, active compounds read low 1.02 | locus YIL073C, strain SPO22, active compounds read low 1.06 | locus YIL125W, strain kgd1, active compounds read low 1.03 | locus YIR030C, strain dcg1, active compounds read low 1.03 | locus YJL092W, strain hpr5, active compounds read low 0.979 | locus YJL095W, strain BCK1 (second series), active compounds read low 0.993 | locus YJL095W, strain BCK1, active compounds read low 1.03 and 1.01 | locus YJL115W, strain asf1, active compounds read low 0.976 | locus YJL129C, strain trk1, active compounds read low 0.912 | locus YJL134W, strain LCB3, active compounds read low 1.01 | locus YJL154C, strain vps35, active compounds read low 0.968 | locus YJL164C, strain tpk1, active compounds read low 1.01 | locus YJL166W, strain qcr8, active compounds read low 0.978 | locus YJL168C, strain set2, active compounds read low 1.02 | locus YJL187C, strain SWE1 (second series), active compounds read low 1.02 | locus YJL187C, strain SWE1, active compounds read low 0.986 | locus YJR043C, strain POL32, active compounds read low 1.04 | locus YJR066W, strain TOR1, active compounds read low 0.944
